Measured values published in PubChem BioAssay (NCATS).
Values joined by “and” are separate entries in the source; they are usually repeats but may differ in a detail not shown here. Equal entries are not always repeated. Records with an inconclusive call do not appear. The source holds several records for some structures; these can differ, active in one and inactive in another. Active and inactive are the calls of the source. The call rests on the fitted dose curve; in most records, active means well fitted activation curve with a large enough effect; inconclusive means small, poorly fitted or top-dose-only effect; inactive means no such curve, though single readings can be large or run the other way.

molecular target: Cellular tumor antigen p53 (Homo sapiens) (UniProt P04637); test: Primary qHTS for small molecule compounds that upregulate eGFP-tagged delta133p53alpha (in N-terminal) cells. (AID 2060322); details: NCI-H358 eGFP-delta133p53alpha fluorescence, 24 h; activation: hits give high values; further: nearly all actives have a fitted effect of over 75% in size;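 on activation: cells pre-induced with doxycycline then dosed without doxycycline; series mostly up to about 56 µM; 0% = DMSO vehicle and 100% = reference activator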
Text: Assay Development and Screening Technology
National Center for Advancing Translational Sciences (NCATS),
National Institute of Health (NIH), Rockville, Maryland
Cellular senescence (CS) is one of the hallmarks of aging and age-related diseases. Senescent cells are characterized by an irreversible growth arrest, an increase in senescence-associated beta-galactosidase (SA-beta-gal) activity and p16INK4a expression, an activation of the DNA damage response pathways, and the emergence of a senescence-associated secretory phenotype (SASP).
Delta133p53alpha, a human/primate-specific p53 protein isoform, delays or inhibits the induction of CS and SASP in various types of human cells, including progeria-derived fibroblasts, primary normal astrocytes, and CD8+ T lymphocytes. Induction of delta133p53alpha with small molecule compounds may provide therapeutic opportunities for inhibition of senescence/SASP-associated pathologies in progeria syndromes, astrocyte-mediated neuroprotection in neurodegenerative diseases, and possibly prevention and treatment of a wider range of senescence- and aging-associated diseases.
Here we report the development and validation of a cell-based quantitative high throughput screening (qHTS) assay in 1,536-well format. This qHTS assay uses the NCI-H358 cell line with doxycycline-inducible expression of enhanced green fluorescent protein (eGFP)-tagged delta133p53alpha, which allows efficient and highly quantitative measurement of the protein levels.
PROTOCOL TABLE (as described by Inglese J, Shamu CE and Guy RK. 2007)
SEQUENCE No. (e.g., 1, 2, 3, etc.); […] (e.g., Cells, Incubation, Reagent, etc.); VALUE; DESCRIPTION.
1; Cells; 4uL; 800 doxycycline treated cells / well in doxycycline-free media, 1536-well black, clear-bottom low base Aurora microplates.
2; Compounds; 23 nL; Kalypsis pin tool (Wako) equipped with 1536-well pin heads, 5-azacytidine positive control.
3; Incubation; 24 hr; 37C, 5% CO2; 95% relative humidity.
4; Aspiration; 1x; BioTek EL406 washer dispenser (Agilent).
5; Fixing; 3.5% paraformaldehyde, BioTek EL406 washer dispenser (Agilent).
6; Washing; 1x PBS; BioTek EL406 washer dispenser (Agilent).
7; Nuclei staining; 1:1000 dilution of Hoechst 33342 (Thermofisher), BioTek EL406 washer dispenser (Agilent).
8; Incubation; 20 min; in the dark at room temperature.
9; Washing; 2x, 1x PBS (ThermoFisher), BioTek EL406 washer dispenser (Agilent).
10; Reagent; 10 uL; 1x PBS per well, sealed with clear adhesive tape.
NOTES (numbers refer to sequence numbers above).
1. NCI-H358 cells expressing eGFP-tagged delta133p53alpha were grown in T75 culture flasks and treated with doxycycline for 24h, at 10 ng/ml for eGFP-D133p53a cells (N-terminal cell) and 100 ng/ml for D133p53a-eGFP cells (C-terminal cells). Cells were trypsinized, counted using a Counted 3 Automated Cell Counter (Thermo Fisher), and diluted to a concentration of 200,000 cells/ml. A Multidrop Combi Reagent Dispenser (ThermoFisher) was used to dispense 800 cells/well in […] of doxycycline-free media, into 1536-well black/clear bottom low base plates (AuroraMicroplates).
2. After plating cells, 23 nl of compound library, DMSO vehicle control or positive control (5-azacytidine) were transferred by Pin Tool (Wako). The plate map layout was the same for each plate: (column 1) non-doxycycline treated cells + DMSO vehicle control; (column 2) doxycycline treated cells + DMSO vehicle control baseline; (column 3) doxycycline treated cells + positive control 57.5 uM final concentration 5-azacytidine; (column 4) doxycycline treated cells + serial dilution of 5-azacytidine, 16-point 1:2 titration spanning 1.8 nM to […] final concentration; (columns 5-48) doxycycline treated cells + titration of library compounds.
3. Cells were incubated at 37 °C, 5 % CO2, 95% RH with breathable metal lid for 24h.
4-10. […] After two washes, 10 ul of 1X PBS (Thermo Fisher) was dispensed to each well. Clear adhesive plate seals (VWR) were applied and plates stored at 4 °C.
11. […]
Potency means the concentration at half of the fitted maximal effect.

Chain of Cellular tumor antigen p53 (Homo sapiens) (P04637 whole entry, looked up): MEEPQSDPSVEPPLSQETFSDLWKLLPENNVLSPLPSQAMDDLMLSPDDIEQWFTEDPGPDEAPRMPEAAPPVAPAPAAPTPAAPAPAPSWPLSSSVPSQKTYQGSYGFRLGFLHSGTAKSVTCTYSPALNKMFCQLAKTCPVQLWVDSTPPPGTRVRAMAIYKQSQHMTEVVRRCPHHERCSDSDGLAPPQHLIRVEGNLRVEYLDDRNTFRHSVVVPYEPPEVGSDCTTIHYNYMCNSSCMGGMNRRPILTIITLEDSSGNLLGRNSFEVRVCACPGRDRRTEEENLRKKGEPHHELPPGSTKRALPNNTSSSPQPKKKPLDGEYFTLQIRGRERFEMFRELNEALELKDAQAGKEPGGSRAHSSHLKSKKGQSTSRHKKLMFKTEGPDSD

Row | Structure (SMILES) | Potency | activation
1 | C[C@@H]1C[C@@H]2O[C@H]2/C=C\C=C\C(=O)Cc2c(Cl)c(O)cc(O)c2C(=O)O1 | 14.8 µM (active) | 
2 | C=C1CC2C3(C)C=CC(=O)OC(C)(C)C3CC(OC(C)=O)C2(C)C2C(=O)OC(C)C(=O)C12C (stereo not given) |  | 15.3% (inactive)
3 | CN1C[C@H]2c3ccccc3Oc3ccc(Cl)cc3[C@@H]2C1 |  | -34.8% (inactive) and -0.565% (inactive)
4 | CN(C)CCC=C1c2ccccc2COc2ccc(CC(=O)O)cc21 |  | 16.8% (inactive)
5 | Cn1cc(C(F)(F)F)nc1-c1ccc(OCC(O)CNCCOc2ccc(O)c(C(N)=O)c2)cc1 (stereo not given) |  | -30.5% (inactive)
6 | COc1cc(N)c(Cl)cc1C(=O)NC[C@@H]1CCN2CCC[C@@H]12 |  | -3.34% (inactive)
7 | CC1(C)CO[C@@H](CC(=O)O)CN1 |  | -5.86% (inactive)
8 | O=c1ccc2ccc(O)c(O)c2o1 |  | 0.546% (inactive) and -34.3% (inactive)
9 | COc1cc2nc(N3CCCN(C)CC3)nc(NC3CCN(Cc4ccccc4)CC3)c2cc1OC | 30.6 µM (active) | -2.51% (inactive)
10 | CN(C)CCOc1ccc(-c2nc(-c3ccc4c(c3)CCC4=NO)c(-c3ccncc3)[nH]2)cc1 |  | -18.7% (inactive)
11 | CC(N)C12CC3CC(CC(C3)C1)C2 (stereo not given) |  | -14.2% (inactive) and 12.7% (inactive)
12 | CC(C)=CCC/C(C)=C/CCC1(C)Oc2c(c(O)cc3c2CN(C(CCC(=O)O)C(=O)O)C3=O)CC1O (stereo not given) |  | -13.7% (inactive)
13 | CCOc1ccccc1OCC1CNCCO1 (stereo not given) |  | -17.6% (inactive)
14 | O=C(NCCN1CCOCC1)c1ccc(Cl)cc1 |  | -2.82% (inactive) and -8.35% (inactive)
15 | Cc1nc2ccccc2c(-c2ccc3c4c(ccnc24)CCO3)c1[C@H](OC(C)(C)C)C(=O)O |  | 0.955% (inactive)
16 | O=C(/C=C/c1ccc(O)cc1)OC[C@@]1(O)C=C[C@@H]2C(C(=O)O)=CO[C@@H](O[C@@H]3O[C@H](CO)[C@@H](O)[C@H](O)[C@H]3O)[C@@H]21 |  | -4.46% (inactive)
17 | COc1ccc(C(=O)O[C@H]2CC(C)=CC[C@@]3(C)[C@@H](OC(C)=O)C[C@@](O)(C(C)C)[C@H]23)cc1 |  | 1.79% (inactive)
18 | CC1C2=CC(=O)OC2(O)CC2C1C(O)CC1C(C)(CO)CCCC21C (stereo not given) |  | -9.16% (inactive)
19 | CN1CCN(Cc2ccc(NC(=O)Cc3ccc(Oc4cc(NC(=O)C5CC5)ncn4)cc3)cc2C(F)(F)F)CC1 | 6.75 µM (active) | 

Row | Structure (SMILES) | Potency | activation
20 | OCC1=CC[C@@H]2C=CO[C@@H](O[C@@H]3O[C@H](CO)[C@@H](O)[C@H](O)[C@H]3O)[C@H]12 |  | -9.92% (inactive)
21 | CO[C@H]1C=CO[C@@]2(C)Oc3c(C)c(O)c4c(O)c(c5c(c4c3C2=O)NC2(CCN(CC(C)C)CC2)N=5)=NC(=O)C(C)=CC=C[C@H](C)[C@H](O)[C@@H](C)[C@@H](O)[C@@H](C)[C@H](OC(C)=O)[C@H]1C |  | 0.549% (inactive)
22 | Nc1ncnc2c1C(=O)N(c1ccc(C3CCC(CC(=O)O)CC3)cc1)CCO2 (stereo not given) |  | 18.6% (inactive)
23 | c1ccc2nc(C3=NCCN3)ccc2c1 |  | 5.83% (inactive)
24 | OC[C@H]1O[C@@H](OC/C=C/c2ccc(O)cc2)[C@H](O)[C@@H](O)[C@@H]1O |  | 12.5% (inactive)
25 | O=C(N/N=C/c1ccc(O)c(O)c1)c1cc2ccccc2cc1O |  | 4.33% (inactive)
26 | CC(C)COCC(CN(Cc1ccccc1)c1ccccc1)N1CCCC1 (stereo not given) | 34.7 µM (active) | -16.2% (inactive)
27 | O=C(/C=C/c1ccc(O)c(O)c1)O[C@H]1[C@H](OC2CCCCC2O)O[C@H](CO)[C@@H](O)[C@@H]1O (stereo not given in full) |  | 5.36% (inactive)
28 | COc1c(C)c(OCC=C(C)C)cc2c1CNC2=O |  | -19.8% (inactive)
29 | CCOC(=O)C(=O)c1csc(NC=O)n1 |  | -16.4% (inactive)
30 | Cc1onc(-c2c(Cl)cccc2Cl)c1CC(=O)NCc1ccc(OCC(F)(F)F)nc1 |  | -9.07% (inactive)
31 | COc1ccc([C@@H]2Sc3ccccc3N(CCN(C)C)C(=O)[C@@H]2OC(C)=O)cc1 |  | 17.5% (inactive) and -3.98% (inactive)
32 | CC(=O)O[C@H]1CC2(C)[C@@H](C[C@@H](O)[C@H]3[C@@]4(C)CC[C@@H](O)[C@@H](C)[C@@H]4CC[C@@]32C)C1=C(CCC=C(C)C)C(=O)O (stereo not given in full) |  | -11.4% (inactive)
33 | CN(C)C1CCN(C(=O)c2ccc(NC(=O)Nc3nc(N4CCOCC4)nc(N4CCOCC4)n3)cc2)CC1 |  | -12.1% (inactive)
34 | CC(C)NC(=O)N1CC[C@H](N=C2Nc3cc(F)ccc3N(CC(F)F)c3ccc(Cl)cc32)C1 |  | 4.33% (inactive)
35 | CC(=O)OC/C(=C/C(=O)O)CC[C@@H]1C(C=O)=CC[C@@H]2C(C)(C)CCC[C@@]12C |  | -32.8% (inactive)
36 | Cc1cc(OCc2nnc(SC3CCCC3)n2-c2cccnc2)ccc1-c1ccc(S(C)(=O)=O)cc1 | 6.75 µM (active) | 
37 | CCCCCCCCc1ccc(-c2ccc(C(=O)O)cc2)cc1 |  | -87.3% (inactive)
38 | COc1cccc(OCCCN)c1-c1cc(Nc2cnc(C#N)cn2)n[nH]1 | 26.9 µM (active) | 
